Test results reported in PubChem BioAssay (NCI).
The panel holds about 83,000 compounds, 20% with a hit somewhere; the sample as a whole holds those more often.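 Note: values are percent growth. 100 is the growth of untreated cells, values between 100 and 0 indicate rising inhibition; between -100 and 0 indicates cell death.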 The source made the active and inactive calls. Rule for the calls: active = growth percent below 10; inactive = the rest.

Key:
Assay in all cases: NCI-60 one-dose screen, 48 h (100 = growth as untreated, 0 = no growth, -100 = all killed)
Settings in all cases: 10 µM unless noted
RPMI-8226 leukemia = system: RPMI-8226 leukemia
OVCAR-8 ovarian = system: OVCAR-8 ovarian
OVCAR-5 ovarian = system: OVCAR-5 ovarian
OVCAR-4 ovarian = system: OVCAR-4 ovarian
SK-OV-3 ovarian = system: SK-OV-3 ovarian
IGROV1 ovarian = system: IGROV1 ovarian
OVCAR-3 ovarian = system: OVCAR-3 ovarian
HS 578T breast = system: HS 578T breast
NCI/ADR-RES ovarian = system: NCI/ADR-RES ovarian
T-47D breast = system: T-47D breast
MDA-MB-435 melanoma = system: MDA-MB-435 melanoma
SW-620 colon = system: SW-620 colon
MCF7 breast = system: MCF7 breast
HCT-116 colon = system: HCT-116 colon
HCC-2998 colon = system: HCC-2998 colon
KM12 colon = system: KM12 colon
BT-549 breast = system: BT-549 breast

Measured: growth

CCC1=C[C@H]2CN(CCc3c([nH]c4ccccc34)[C@@](C(=O)OC)(c3cc4c(cc3OC)N(C)[C@H]3[C@@](O)(C(=O)OC)[C@H](OC(C)=O)[C@]5(CC)[C@@H]6C[C@@H]6CN6CC[C@]43[C@@H]65)C2)C1
active: RPMI-8226 leukemia -25.3% | OVCAR-8 ovarian 8.29% | OVCAR-3 ovarian 0.761% | MDA-MB-435 melanoma -32.6% | MCF7 breast 7.76% | HCT-116 colon 4.74%
inactive: OVCAR-5 ovarian 42% | OVCAR-4 ovarian 37.6% | SK-OV-3 ovarian 17.9% | IGROV1 ovarian 21.6% | HS 578T breast 10.8% | NCI/ADR-RES ovarian 28% | T-47D breast 70% | SW-620 colon 29.2% | HCC-2998 colon 22.2% | KM12 colon 16.2%

Cc1nnc(/N=C2\NC(=O)/C(=C/c3ccsc3)S2)s1
inactive: RPMI-8226 leukemia 94% | OVCAR-8 ovarian 104% | OVCAR-5 ovarian 107% | OVCAR-4 ovarian 90.6% | SK-OV-3 ovarian 89.5% | IGROV1 ovarian 90.7% | OVCAR-3 ovarian 93.3% | HS 578T breast 96.4% | T-47D breast 84.4% | BT-549 breast 94.6% | MDA-MB-435 melanoma 91.5% | SW-620 colon 98.8% | MCF7 breast 79% | HCT-116 colon 83.6% | HCC-2998 colon 95.7% | KM12 colon 84.7%

CCOC(=O)c1c(C)nc2c(c1N)CC(=O)N2CCc1ccccc1
active: RPMI-8226 leukemia -6.34% | BT-549 breast -17.1% | MDA-MB-435 melanoma 8.84% | SW-620 colon -67.5% | HCT-116 colon 6.98%
inactive: OVCAR-8 ovarian 24.3% | OVCAR-5 ovarian 53.3% | OVCAR-4 ovarian 62.8% | SK-OV-3 ovarian 45.6% | IGROV1 ovarian 28.7% | OVCAR-3 ovarian 35.4% | HS 578T breast 41.1% | T-47D breast 53.9% | MCF7 breast 11.8% | HCC-2998 colon 64.4% | KM12 colon 16.1%

C=C1C(=O)O[C@H]2[C@H]1CC/C(COC(=O)c1cccnc1N)=C\CC[C@@]1(C)O[C@@H]21
active: RPMI-8226 leukemia -19.2% | OVCAR-3 ovarian -4.59% | BT-549 breast -37.2% | MDA-MB-435 melanoma -4.17% | SW-620 colon 4.05% | MCF7 breast 7.98% | HCT-116 colon 3.94%
inactive: OVCAR-8 ovarian 14.9% | OVCAR-5 ovarian 36.1% | OVCAR-4 ovarian 54.7% | SK-OV-3 ovarian 71.3% | IGROV1 ovarian 13.8% | HS 578T breast 28.9% | T-47D breast 50.7% | HCC-2998 colon 35.3% | KM12 colon 13.4%

COC(=O)CCc1cc(O)c2c(c1)[C@@H](C(=O)OC)[C@H](c1ccc(O)c(O)c1)O2
active: MDA-MB-435 melanoma 4.1%
inactive: RPMI-8226 leukemia 80.5% | OVCAR-8 ovarian 90.6% | OVCAR-5 ovarian 98.3% | OVCAR-4 ovarian 83% | SK-OV-3 ovarian 97.4% | IGROV1 ovarian 88.1% | OVCAR-3 ovarian 27.5% | HS 578T breast 74.3% | NCI/ADR-RES ovarian 87.8% | T-47D breast 66% | SW-620 colon 63.8% | MCF7 breast 23.7% | HCT-116 colon 59.5% | HCC-2998 colon 94.9% | KM12 colon 55.8%

Cc1cc(O)cc(O)c1N=NC1=NCCS1
inactive: RPMI-8226 leukemia 106% | OVCAR-8 ovarian 101% | OVCAR-5 ovarian 101% | OVCAR-4 ovarian 102% | SK-OV-3 ovarian 97.2% | IGROV1 ovarian 104% | OVCAR-3 ovarian 104% | HS 578T breast 116% | T-47D breast 92.5% | BT-549 breast 93.9% | MDA-MB-435 melanoma 105% | SW-620 colon 111% | MCF7 breast 86.5% | HCT-116 colon 93.3% | HCC-2998 colon 95.7% | KM12 colon 102%

Cc1nc2sc(C(=O)Nc3ccccc3Cl)c(N)c2cc1C(C)O (stereo not drawn)
inactive: RPMI-8226 leukemia 88.1% | OVCAR-8 ovarian 95% | OVCAR-5 ovarian 97.8% | OVCAR-4 ovarian 97.9% | SK-OV-3 ovarian 78.7% | IGROV1 ovarian 92.9% | OVCAR-3 ovarian 88.8% | HS 578T breast 88.1% | T-47D breast 86.4% | BT-549 breast 78.8% | SW-620 colon 57.6% | MCF7 breast 48.6% | HCT-116 colon 67.8% | HCC-2998 colon 84.5% | KM12 colon 56.1%
active: MDA-MB-435 melanoma 5.06%

NCCCn1c2c(c3cc(-c4ccn[nH]4)ccc3c1=O)C(=O)c1ccccc1-2
inactive: RPMI-8226 leukemia 51.3% | OVCAR-8 ovarian 40.6% | OVCAR-5 ovarian 98.8% | OVCAR-4 ovarian 50.3% | SK-OV-3 ovarian 81.5% | IGROV1 ovarian 35.4% | OVCAR-3 ovarian 59% | HS 578T breast 62.3% | NCI/ADR-RES ovarian 45.8% | T-47D breast 73.3% | MDA-MB-435 melanoma 63% | SW-620 colon 24.6% | MCF7 breast 13% | HCT-116 colon 19.1% | HCC-2998 colon 60.6% | KM12 colon 38.7%

Cc1ccc(C2=N[C@H]3CCC[C@@H]3N(c3ccccc3)C(C(Cl)Cl)=N2)cc1
inactive: RPMI-8226 leukemia 111% | OVCAR-8 ovarian 113% | OVCAR-5 ovarian 91.3% | OVCAR-4 ovarian 96.9% | SK-OV-3 ovarian 111% | IGROV1 ovarian 98.7% | OVCAR-3 ovarian 103% | HS 578T breast 100% | T-47D breast 106% | BT-549 breast 106% | MDA-MB-435 melanoma 103% | SW-620 colon 107% | MCF7 breast 87% | HCT-116 colon 97.7% | HCC-2998 colon 110% | KM12 colon 100%

O=C(CSC(=S)N1CCCCC1)Nc1ccccc1
inactive: RPMI-8226 leukemia 84.6% | OVCAR-8 ovarian 99.4% | OVCAR-5 ovarian 106% | OVCAR-4 ovarian 109% | SK-OV-3 ovarian 106% | IGROV1 ovarian 103% | OVCAR-3 ovarian 107% | HS 578T breast 106% | T-47D breast 81.7% | BT-549 breast 101% | MDA-MB-435 melanoma 110% | SW-620 colon 102% | MCF7 breast 99.8% | HCT-116 colon 92.4% | HCC-2998 colon 98.2% | KM12 colon 95.8%

Nc1c(C(=O)Nc2ccccn2)sc2nc3c(cc12)CCCCCC3
active: RPMI-8226 leukemia 5.43% | OVCAR-3 ovarian -44.5% | MDA-MB-435 melanoma -57.5% | HCT-116 colon 7.24%
inactive: OVCAR-8 ovarian 19.3% | OVCAR-5 ovarian 46.6% | OVCAR-4 ovarian 23.6% | SK-OV-3 ovarian 19% | IGROV1 ovarian 28.9% | HS 578T breast 18.9% | T-47D breast 23.4% | BT-549 breast 31% | SW-620 colon 19% | MCF7 breast 15.6% | HCC-2998 colon 48.9% | KM12 colon 14.4%

O=C(N/N=C/C[C@@H]1[C@@H](/C=C/[C@@H](O)COc2cccc(Cl)c2)[C@H](O)C[C@@H]1O)c1ccncc1
inactive: RPMI-8226 leukemia 94.5% | OVCAR-8 ovarian 79.9% | OVCAR-5 ovarian 97.4% | OVCAR-4 ovarian 104% | SK-OV-3 ovarian 77% | IGROV1 ovarian 109% | OVCAR-3 ovarian 105% | HS 578T breast 92.5% | T-47D breast 90.8% | BT-549 breast 95.3% | MDA-MB-435 melanoma 99.8% | SW-620 colon 94.2% | MCF7 breast 99.1% | HCT-116 colon 92.7% | HCC-2998 colon 104% | KM12 colon 105%

CC(=O)OCC1SC(OC(C)=O)C(NC(=O)/C=C/CCl)C(OC(C)=O)C1OC(C)=O (stereo not drawn)
inactive: RPMI-8226 leukemia 95.2% | OVCAR-8 ovarian 98.2% | OVCAR-5 ovarian 148% | OVCAR-4 ovarian 101% | SK-OV-3 ovarian 86.4% | IGROV1 ovarian 105% | OVCAR-3 ovarian 102% | HS 578T breast 93.5% | T-47D breast 90.6% | BT-549 breast 105% | MDA-MB-435 melanoma 101% | SW-620 colon 107% | MCF7 breast 85.8% | HCT-116 colon 101% | HCC-2998 colon 104% | KM12 colon 102%
